24 molecules from PubChem BioAssay (Tox21) can be followed below.

Values joined by “and” are separate entries in the source; they are usually repeats but may differ in a detail not shown here. Equal values may be shown once. Inconclusive results are not listed. Some structures have more than one record in an assay (separate samples or runs), and their calls can disagree. Active and inactive are the calls of the source. Unless noted, the call rests on the fitted dose curve; in most records, active means well fitted curve in the direction sought with a large enough effect in the repeat runs; inconclusive means weak or mixed curves; inactive means no such curve, though single readings can be large; an effect the other way counts as inactive or inconclusive.

For assay [1], the target named is Acetylcholinesterase (Homo sapiens) (UniProt P22303). Nature of the assay: Acetylcholinesterase (AChE) small molecule antagonists: colormetric cell-based qHTS assay (AID 1347395; calls by dose curve; further: nearly all actives have a fitted effect of over 30% in size; further: potency means the concentration at half of the fitted maximal effect). The method in brief:
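Colorimetric read-out: DTNB detects thiocholine released when cellular AChE in SH-SY5Y cells hydrolyses acetylthiocholine. Cells attached overnight, received compound for 30 min at 37 C, then substrate mix for 90 min at 37 C.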

Assay [2] has the same target. Nature of the assay: Acetylcholinesterase (AChE) small molecule antagonists: enzyme-based qHTS assay (AID 1347397; calls by dose curve; further: nearly all actives have a fitted effect of over 55% in size; further: potency means the concentration at half of the fitted maximal effect). As to conditions: Potency: AChE enzyme activity inhibition. The method in brief:
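Recombinant human AChE, dispensed at 50 mU/mL, was preincubated with Tox21 10K compounds or DMSO vehicle for 30 min at room temperature. DTNB plus acetylthiocholine was then added, and thiocholine was measured colorimetrically after a further 10 min.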

Assay [3] shares this target. Nature of the assay: Acetylcholinesterase (AChE) small molecule antagonists: fluorescence cell-based qHTS assay (AID 1347398; calls by dose curve; further: nearly all actives have a fitted effect of over 50% in size; further: potency means the concentration at half of the fitted maximal effect). As to conditions: Potency: AChE activity. In a few lines: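 Human SH-SY5Y cells were plated overnight at 37 C, exposed to compound for 30 min at 37 C, 5% CO2, then given acetylthiocholine plus Thiolite Green for 40 min at room temperature; thiocholine fluorescence (Ex/Em 490/520 nm) reports endogenous AChE activity.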

For assay [4] the target is unchanged. In words: Acetylcholinesterase (AChE) small molecule antagonists: enzyme-based qHTS assay with human liver microsomes (AID 1347399; calls by dose curve; further: nearly all actives have a fitted effect of over 60% in size). The settings on record: Potency: qHTS inhibition. In a few lines:
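Recombinant human AChE (50 mU/mL in the enzyme mix) and human liver microsomes (0.25 mg/mL final) were preincubated with compound and NADPH (0.25 mg/mL final) for 30 min at 37 C. Acetylthiocholine/DTNB was then added; thiocholine was read colorimetrically after 10 min at room temperature.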

Assay [5] addresses Cytochrome P450 2D6 (Homo sapiens) (UniProt P10635). Nature of the assay: Cytochrome P450 Family 2 Subfamily D Member 6 (CYP2D6) small molecule antagonists: luciferase reporter qHTS assay (AID 1671196). Further: nearly all actives have a fitted effect of over 50% in size. Further: potency means the concentration at half of the fitted maximal effect. The method in brief:
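Read-out is luminescence from luciferin formed by CYP2D6 turnover of a proluciferin substrate, recorded as relative luminescence units. Reactions ran 1 h at room temperature after NADPH regeneration solution was added.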

The target in assay [6] is Cytochrome P450 2C19 (Homo sapiens) (UniProt P33261). Nature of the assay: Cytochrome P450 Family 2 Subfamily C Member 19 (CYP2C19) small molecule antagonists: luciferase reporter qHTS assay (AID 1671197). Further: nearly all actives have a fitted effect of over 65% in size. Further: potency means the concentration at half of the fitted maximal effect. The method in brief: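 Inhibition of CYP2C19 was scored from loss of luminescence in a P450-Glo proluciferin substrate assay, NADPH-started and run 1 h at 37C, with ketoconazole as positive control.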
Chain of Cytochrome P450 2C19 (Homo sapiens) (P33261 whole entry, looked up): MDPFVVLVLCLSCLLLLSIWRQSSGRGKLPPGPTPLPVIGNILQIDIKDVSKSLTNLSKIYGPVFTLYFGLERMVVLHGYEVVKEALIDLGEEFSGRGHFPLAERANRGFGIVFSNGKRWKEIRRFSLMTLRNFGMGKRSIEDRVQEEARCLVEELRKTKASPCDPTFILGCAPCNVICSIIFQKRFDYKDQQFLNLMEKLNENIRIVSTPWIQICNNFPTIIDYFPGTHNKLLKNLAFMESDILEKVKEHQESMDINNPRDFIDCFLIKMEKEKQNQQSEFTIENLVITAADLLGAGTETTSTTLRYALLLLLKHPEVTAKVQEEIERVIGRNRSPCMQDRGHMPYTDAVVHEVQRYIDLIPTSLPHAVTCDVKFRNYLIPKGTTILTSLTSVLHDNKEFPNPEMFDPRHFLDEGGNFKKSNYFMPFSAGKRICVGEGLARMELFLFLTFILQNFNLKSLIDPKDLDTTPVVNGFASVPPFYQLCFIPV

Assay [7] addresses Cytochrome P450 1A2 (Homo sapiens) (UniProt P05177). Nature of the assay: Cytochrome P450 Family 1 Subfamily A Member 2 (CYP1A2) small molecule antagonists: luciferase reporter qHTS assay (AID 1671199). Further: nearly all actives have a fitted effect of over 50% in size. Further: potency means the concentration at half of the fitted maximal effect. In a few lines: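 P450-Glo CYP1A2, 1536-well qHTS: enzyme/proluciferin substrate + cpd (DMSO), 10 min RT; NADPH regen, 1 h RT; detection reagent, 20 min; luminescence, RLU.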
Assay [8] has as its target Voltage-gated inwardly rectifying potassium channel KCNH2 (Homo sapiens) (UniProt Q12809). Nature of the assay: Human Ether-a-go-go-Related Gene (hERG) channel small molecule antagonists: fluorescence cell-based qHTS assay (AID 1671200). Further: nearly all actives have a fitted effect of over 50% in size. Further: potency means the concentration at half of the fitted maximal effect. The method in brief: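 Channel function was assessed by thallium flux. Cells seeded the previous day and kept at 37 C took up FluxOR II dye over 1 h in the dark at room temperature, then sat another 10 min before stimulation.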

For assay [9], the target named is Cytochrome P450 3A4 (Homo sapiens) (UniProt P08684). In words: Cytochrome P450 Family 3 Subfamily A Member 4 (CYP3A4) small molecule antagonists: luciferase reporter qHTS assay (AID 1671201). Further: nearly all actives have a fitted effect of over 50% in size. Further: potency means the concentration at half of the fitted maximal effect. In a few lines:
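Compounds in DMSO were pin-transferred onto CYP3A4 enzyme-substrate mix and held 10 min at room temperature. NADPH regenerating solution started the reaction for 1 h; luciferin detection reagent stopped it, and luminescence was read after 20 min.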

The target of assay [10] is Cytochrome P450 2C9 (Homo sapiens) (UniProt P11712). In words: Cytochrome P450 Family 2 Subfamily C Member 9 (CYP2C9) small molecule antagonists: luciferase reporter qHTS assay (AID 1671198). Further: nearly all actives have a fitted effect of over 50% in size. Further: potency means the concentration at half of the fitted maximal effect. The method in brief:
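CYP2C9 activity was measured with a P450-Glo proluciferin substrate. Enzyme–substrate mix was held with compound for 10 min at room temperature, then NADPH regeneration solution was added for 1 h at 37C. Luciferin product was read as luminescence.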

Chain of Cytochrome P450 1A2 (Homo sapiens) (P05177 whole entry, looked up): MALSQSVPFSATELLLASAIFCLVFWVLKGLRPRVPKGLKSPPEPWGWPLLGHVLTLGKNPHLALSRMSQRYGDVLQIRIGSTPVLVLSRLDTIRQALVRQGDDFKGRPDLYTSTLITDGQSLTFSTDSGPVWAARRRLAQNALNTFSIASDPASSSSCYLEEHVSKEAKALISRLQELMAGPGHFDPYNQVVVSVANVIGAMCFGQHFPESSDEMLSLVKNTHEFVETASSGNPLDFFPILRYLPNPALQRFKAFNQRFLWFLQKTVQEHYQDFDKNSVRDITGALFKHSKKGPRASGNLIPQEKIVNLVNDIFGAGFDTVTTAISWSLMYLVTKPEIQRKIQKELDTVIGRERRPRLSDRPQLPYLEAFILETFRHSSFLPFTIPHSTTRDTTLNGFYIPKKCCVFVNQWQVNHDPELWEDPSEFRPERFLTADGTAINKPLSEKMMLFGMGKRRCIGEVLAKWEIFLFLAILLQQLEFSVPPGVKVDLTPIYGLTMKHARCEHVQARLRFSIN
Chain of Cytochrome P450 2D6 (Homo sapiens) (P10635 whole entry, looked up): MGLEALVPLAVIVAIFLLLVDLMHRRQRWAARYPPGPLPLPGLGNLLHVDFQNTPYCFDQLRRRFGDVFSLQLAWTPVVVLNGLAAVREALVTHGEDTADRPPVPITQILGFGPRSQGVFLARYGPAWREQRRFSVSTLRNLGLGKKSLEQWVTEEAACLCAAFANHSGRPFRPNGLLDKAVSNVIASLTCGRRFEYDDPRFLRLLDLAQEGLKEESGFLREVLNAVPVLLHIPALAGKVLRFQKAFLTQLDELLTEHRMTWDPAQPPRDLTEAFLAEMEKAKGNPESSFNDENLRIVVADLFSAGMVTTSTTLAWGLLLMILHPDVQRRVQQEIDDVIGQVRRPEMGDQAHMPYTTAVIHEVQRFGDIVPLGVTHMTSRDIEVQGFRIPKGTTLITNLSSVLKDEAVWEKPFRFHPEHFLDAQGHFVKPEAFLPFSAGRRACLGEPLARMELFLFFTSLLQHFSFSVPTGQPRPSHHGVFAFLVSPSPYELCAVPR
Chain of Voltage-gated inwardly rectifying potassium channel KCNH2 (Homo sapiens) (Q12809 whole entry, looked up): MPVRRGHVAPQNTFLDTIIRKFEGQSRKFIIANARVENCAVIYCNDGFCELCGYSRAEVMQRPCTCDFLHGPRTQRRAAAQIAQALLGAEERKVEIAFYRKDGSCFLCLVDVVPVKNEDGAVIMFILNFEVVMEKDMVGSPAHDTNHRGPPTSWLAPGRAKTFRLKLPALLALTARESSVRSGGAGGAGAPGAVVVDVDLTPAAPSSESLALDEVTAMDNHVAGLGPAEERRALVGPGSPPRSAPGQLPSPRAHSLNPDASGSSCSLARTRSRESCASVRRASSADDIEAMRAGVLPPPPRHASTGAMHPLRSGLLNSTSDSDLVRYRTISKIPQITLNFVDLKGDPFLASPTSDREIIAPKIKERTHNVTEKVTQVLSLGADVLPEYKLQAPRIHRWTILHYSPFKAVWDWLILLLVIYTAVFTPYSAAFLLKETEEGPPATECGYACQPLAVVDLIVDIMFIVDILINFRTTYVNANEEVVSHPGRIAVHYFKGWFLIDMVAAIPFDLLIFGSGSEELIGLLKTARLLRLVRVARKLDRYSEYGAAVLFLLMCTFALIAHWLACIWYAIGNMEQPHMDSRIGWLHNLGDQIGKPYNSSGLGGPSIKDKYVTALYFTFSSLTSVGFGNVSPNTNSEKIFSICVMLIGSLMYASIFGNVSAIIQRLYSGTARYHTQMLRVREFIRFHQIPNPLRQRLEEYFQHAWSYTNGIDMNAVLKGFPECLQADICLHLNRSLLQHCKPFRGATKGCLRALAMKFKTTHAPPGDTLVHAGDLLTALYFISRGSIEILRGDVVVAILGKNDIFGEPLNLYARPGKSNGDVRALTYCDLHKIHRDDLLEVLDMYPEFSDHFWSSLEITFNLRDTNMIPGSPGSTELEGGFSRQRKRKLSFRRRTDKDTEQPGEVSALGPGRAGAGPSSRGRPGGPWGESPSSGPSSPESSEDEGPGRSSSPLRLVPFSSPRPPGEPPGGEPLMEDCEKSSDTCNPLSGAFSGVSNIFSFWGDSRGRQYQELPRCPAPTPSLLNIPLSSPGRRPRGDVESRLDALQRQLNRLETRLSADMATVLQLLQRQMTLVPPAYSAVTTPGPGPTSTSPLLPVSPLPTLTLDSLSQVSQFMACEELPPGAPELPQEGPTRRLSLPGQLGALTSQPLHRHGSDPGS
Chain of Cytochrome P450 2C9 (Homo sapiens) (P11712 whole entry, looked up): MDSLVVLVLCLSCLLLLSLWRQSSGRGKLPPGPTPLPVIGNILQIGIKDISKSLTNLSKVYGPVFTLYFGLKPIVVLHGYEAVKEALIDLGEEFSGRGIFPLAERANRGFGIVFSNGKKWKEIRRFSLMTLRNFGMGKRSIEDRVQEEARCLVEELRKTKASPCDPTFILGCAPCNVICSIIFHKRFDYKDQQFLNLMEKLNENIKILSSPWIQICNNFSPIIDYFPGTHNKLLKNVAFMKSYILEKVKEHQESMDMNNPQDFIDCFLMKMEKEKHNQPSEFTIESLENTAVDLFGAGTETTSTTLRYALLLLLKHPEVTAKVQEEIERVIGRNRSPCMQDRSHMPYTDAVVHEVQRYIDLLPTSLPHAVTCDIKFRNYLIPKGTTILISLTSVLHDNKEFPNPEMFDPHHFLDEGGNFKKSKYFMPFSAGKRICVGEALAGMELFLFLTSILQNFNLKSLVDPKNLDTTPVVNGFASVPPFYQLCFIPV
Chain of Acetylcholinesterase (Homo sapiens) (P22303 whole entry, looked up): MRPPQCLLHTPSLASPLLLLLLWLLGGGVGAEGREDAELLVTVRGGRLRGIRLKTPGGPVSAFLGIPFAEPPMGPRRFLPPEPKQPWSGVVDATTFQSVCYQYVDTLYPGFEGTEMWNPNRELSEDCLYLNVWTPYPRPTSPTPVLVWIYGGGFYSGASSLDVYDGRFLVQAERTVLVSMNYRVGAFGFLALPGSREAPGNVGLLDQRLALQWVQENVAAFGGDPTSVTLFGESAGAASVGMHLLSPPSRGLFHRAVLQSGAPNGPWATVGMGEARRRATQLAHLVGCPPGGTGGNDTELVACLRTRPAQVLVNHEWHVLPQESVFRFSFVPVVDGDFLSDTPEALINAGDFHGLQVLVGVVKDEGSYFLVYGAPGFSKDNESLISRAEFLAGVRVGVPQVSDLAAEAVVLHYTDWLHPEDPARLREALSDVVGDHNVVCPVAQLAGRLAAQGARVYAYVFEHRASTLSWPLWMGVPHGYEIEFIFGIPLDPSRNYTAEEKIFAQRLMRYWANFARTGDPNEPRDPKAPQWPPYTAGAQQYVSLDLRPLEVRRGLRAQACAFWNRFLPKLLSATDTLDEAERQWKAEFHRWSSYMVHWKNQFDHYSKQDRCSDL
Chain of Cytochrome P450 3A4 (Homo sapiens) (P08684 whole entry, looked up): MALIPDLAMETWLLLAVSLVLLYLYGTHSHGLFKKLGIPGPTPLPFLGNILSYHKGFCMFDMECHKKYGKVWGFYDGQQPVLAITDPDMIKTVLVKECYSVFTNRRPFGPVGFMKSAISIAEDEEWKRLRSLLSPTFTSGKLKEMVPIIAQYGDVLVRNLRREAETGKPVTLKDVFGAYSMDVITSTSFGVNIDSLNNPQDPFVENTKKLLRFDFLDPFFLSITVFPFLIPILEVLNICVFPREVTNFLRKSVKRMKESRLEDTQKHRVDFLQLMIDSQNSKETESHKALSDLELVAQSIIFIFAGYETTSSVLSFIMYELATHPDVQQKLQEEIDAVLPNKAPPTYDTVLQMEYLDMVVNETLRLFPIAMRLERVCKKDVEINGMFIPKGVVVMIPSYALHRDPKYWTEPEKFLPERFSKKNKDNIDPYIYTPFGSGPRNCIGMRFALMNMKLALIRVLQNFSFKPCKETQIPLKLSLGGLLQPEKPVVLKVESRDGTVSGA

As to `O=C(O)CC[N+](=O)[O-]`, the Potency entry in assay [1] was “inactive and 8.94 µM (active)”; in assay [2], “inactive and 28.3 µM (active)”; in [3], “inactive and 7.96 µM (active)”. Besides, the Potency result in [4], in assay [5], in [6], in assay [7], in assay [8] and in [9] was “inactive” each time.
For `C1=Cc2cccc3cccc1c23`, the Potency result in [1], in assay [2], in assay [3], in assay [4], in assay [5] and in assay [10] was “inactive” in each case. Further, the Potency result in assay [8] and in assay [9] was “inactive” throughout. Also, in assay [7], the Potency was 31.2 µM (active) and 25.2 µM (active).
`O=c1oc2ccccc2c(O)c1C(CC(O)c1ccc(-c2ccc(Br)cc2)cc1)c1ccccc1` (stereo unspecified): the Potency entry in [1], in assay [2], in [3], in [4], in [5] and in assay [7] was “inactive” each time. The Potency entry in assay [8] is “inactive”. In assay [10], the Potency was 3.37 µM (active) and 3.47 µM (active).
Take `CCCCCCCCC(=O)NCc1ccc(O)c(OC)c1`: the Potency entry in assay [2], in assay [3] and in assay [4] was “inactive” in each case. Moreover, the Potency in [5] is 31.7 µM (active) and 17.4 µM (active); in [6], 4.9 µM (active); in [10], 2.52 µM (active) and 2.45 µM (active); in [7], 31.7 µM (active) and 27.5 µM (active).
Take `Cc1ccc(OP(=O)(Oc2ccc(C)cc2)Oc2ccc(C)cc2)cc1`: the Potency result in assay [1], in assay [2], in assay [3], in [4] and in assay [5] was “inactive” in each case. Besides, the Potency in [6] is 3.99 µM (active) and 5.03 µM (active); in [10] it was 7.09 µM (active) and 8.94 µM (active); in assay [7], 7.09 µM (active) and 7.1 µM (active); in assay [9], 7.09 µM (active) and 10 µM (active).
With `C=CC(=O)OCCO`, the Potency result in [1], in assay [2], in assay [3], in assay [4], in assay [5] and in [6] was “inactive” throughout. The Potency result in assay [10] and in assay [9] was “inactive” throughout.
Consider `CCCCOCCOP(=O)(OCCOCCCC)OCCOCCCC`, for which the Potency entry in assay [1], in assay [2], in assay [3] and in assay [4] was “inactive” throughout. The Potency was 7.98 µM (active) and 8.94 µM (active) in assay [6]; 8.95 µM (active) and 15.9 µM (active) in [10]; 8.95 µM (active) and 15.9 µM (active) in assay [9].
With `CC(C)(C)c1ccccc1O`, the Potency result in [1], in [2], in assay [3], in assay [4], in assay [5] and in assay [6] was “inactive” each time. The Potency result in [10], in [8] and in [9] was “inactive” each time.
Regarding `CCCCCCOC(=O)c1ccccc1C(=O)OCCCCCC`, the Potency result in [2], in assay [3], in assay [4], in assay [5] and in [8] was “inactive” throughout. Besides, the Potency in assay [6] was 20.4 µM (active) and 7.96 µM (active); in assay [10], 25.7 µM (active) and 7.96 µM (active); in [7], 22.9 µM (active) and 10 µM (active).
As to `C[C@]12CCC(=O)C[C@@H]1CC[C@@H]1[C@@H]2CC[C@]2(C)[C@@H](O)CC[C@@H]12`, the Potency in assay [8] was 21.6 µM (active).
As for `Cc1cc(C)cc(C)c1`, the Potency result in [2], in assay [3], in assay [4], in assay [5], in assay [6] and in [10] was “inactive” each time. Further, the Potency result in assay [7] and in [9] was “inactive” in each case.
Take `CNC(=O)N(C)c1nnc(C(C)(C)C)s1`: the Potency result in [2], in assay [3], in [4], in assay [5], in assay [10] and in assay [8] was “inactive” each time. For the same molecule, the Potency entry in [9] was “inactive”. In addition, the Potency in assay [6] was 39.9 µM (active) and inactive; in assay [7], 39.9 µM (active).
On to `ClC1C(Cl)C(Cl)C(Cl)C(Cl)C1Cl` (stereo unspecified), for which the Potency entry in assay [5] is “inactive and 39.9 µM (active) and 71 µM (active)”; in [10] it was 32.4 µM (active) and 35.6 µM (active) and 31.7 µM (active); in assay [8] it was 39.7 µM (active) and inactive and 43.6 µM (active).
For `NNC(N)=S`, the Potency result in assay [2], in [3], in [4], in assay [5], in [8] and in [9] was “inactive” each time. The Potency in assay [6] was 73.8 µM (active); in assay [7], 20.8 µM (active) and 31.7 µM (active).
On to `O=C(NC(=O)c1c(F)cccc1F)Nc1ccc(Cl)cc1`, for which the Potency result in assay [2], in assay [3], in assay [4], in assay [5], in assay [6] and in [10] was “inactive” each time. Further, the Potency entry in assay [8] and in assay [9] was “inactive” throughout. Besides, in assay [7], the Potency is 35.6 µM (active).
`N#Cc1cc(Br)c(O)c(Br)c1`: the Potency entry in [2], in assay [3], in assay [4], in [5], in assay [6] and in assay [7] was “inactive” in each case. For the same molecule, the Potency entry in assay [8] and in [9] was “inactive” each time. In addition, in [10], the Potency was 20 µM (active) and 15.3 µM (active).
Consider `O=[N+]([O-])c1c(Cl)c(Cl)c(Cl)c(Cl)c1Cl`, for which the Potency result in assay [2], in [4], in [6], in assay [10], in assay [8] and in [9] was “inactive” each time. Besides, the Potency is 31.6 µM (active) and inactive in [5]; 8.9 µM (active) and 1.59 µM (active) in assay [7].
On to `NC(=S)Nc1ccccc1`, for which the Potency entry in assay [2], in assay [3] and in [4] was “inactive” in each case. The Potency in assay [5] was 9.09 µM (active) and 35.6 µM (active); in assay [6], 4.06 µM (active) and inactive; in assay [10] it was 25.6 µM (active) and inactive; in assay [7] it was 25.6 µM (active) and inactive; in assay [9], 5.73 µM (active) and inactive.
As for `COc1ccc(C(CN(C)C)C2(O)CCCCC2)cc1` (stereo unspecified), the Potency result in assay [8] is “inactive”.
As for `CC1(C)C(C=C(Cl)Cl)C1C(=O)OC(C#N)c1cccc(Oc2ccccc2)c1` (stereo unspecified), the Potency entry in assay [2], in [3], in assay [4], in [5], in [7] and in assay [9] was “inactive” in each case. The Potency was 17.8 µM (active) and 24.5 µM (active) in assay [6]; 5.64 µM (active) and 12.3 µM (active) in assay [10].
Turning to `N[C@@H](Cc1ccc(N(CCCl)CCCl)cc1)C(=O)O`, the Potency is 34.1 µM (active) and 34.7 µM (active) in assay [5]; 8.57 µM (active) and 17.4 µM (active) in assay [6]; 17.1 µM (active) and 27.5 µM (active) in assay [10].
For the molecule `c1ccc(N=Nc2ccccc2)cc1`, the Potency entry in assay [2], in [3], in assay [4], in [6], in assay [10] and in assay [9] was “inactive” throughout. The Potency is 14.4 µM (active) and inactive in assay [5]; 25.7 µM (active) and 10 µM (active) in assay [7].
In the case of `C#C[C@]1(O)CC[C@H]2[C@@H]3CCC4=CC(=O)CC[C@]4(C)[C@H]3CC[C@@]21C`, the Potency entry in assay [2], in assay [3], in assay [4], in [5] and in assay [9] was “inactive” in each case. Also, the Potency in [6] is 6.33 µM (active) and 1.38 µM (active).
On to `CC(C)C(=O)OCC(C)(C)C(OC(=O)C(C)C)C(C)C` (stereo unspecified), for which the Potency result in [2], in [3], in assay [4], in assay [6], in assay [10] and in assay [7] was “inactive” throughout. In addition, the Potency entry in assay [9] is “inactive”. Also, the Potency in [5] is 32 µM (active) and inactive.
